Assay results published in PubChem BioAssay (NCATS).

Test: qHTS profiling of the MIPE4 collection as inhibitors of Plasmodium falciparum (HB3) proliferation (AID 743347);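 also: plate controls were DMSO vehicle wells for no effect and artemisinin wells for full effect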
Conditions: P. falciparum HB3 in erythrocytes, SYBR Green DNA, 72 h; at 28.5 µM (top of the series)
Excerpt: Plasmodium falciparum is a virulent malarial parasite that kills 1-2 million people worldwide each year. Transmitted by mosquitoes, the sporozoite form of the parasite enters the blood stream to infect hepatocytes, where they become merozoites that infect red blood cells (erythrocytes). Within erythrocytes, merozoites begin a […] cycle of growth and division, after which the parasite is released to infect new red blood cells. Gametocytes, which form within erythrocytes as well, circulate in the bloodstream and are ingested by the mosquito, thereby completing the life cycle. To profile malarial isolates for differential chemical responses and to identify inhibitors of malarial growth, an assay that measures P. falciparum growth and replication within erythrocytes was employed. This assay uses a DNA binding fluorescent dye (SYBR Green) to detect parasite DNA following cell lysis. Because mature erythrocytes lack DNA, only Plasmodium-derived DNA is detected.
The SYBR Green viability assay was adapted from a method described previously (Plouffe et al., 2008). For screening 3 ul culture medium was dispensed into 1536 well black clear bottom plates (Aurora Biotechnologies) using a Multidrop Combi (Thermo Fisher Scientific Inc.), 23 nL compounds in DMSO were added by a pin tool (Kalypsys), and 5 ul of erythrocytes infected with P. falciparum (0.3% parasitemia, 2.5% hematocrit final concentration) were added. The plates were incubated at 37 C in a humidified incubator in 5% CO2 for 72 h, and 2 ul lysis buffer (20 mM Tris HCl, 10 mM EDTA, 0.16% saponin, 1.6% triton X, 10X SYBR Green I supplied as 10,000X […] by Invitrogen) was added to each well. The plates were mixed for 25 sec with gentle shaking and incubated overnight at room temperature in the dark. The following morning, fluorescence intensity at 485(14) nm excitation and 535(25) nm emission wavelengths was measured on an EnVision (Perkin Elmer) plate reader. Plate reads were normalized relative to the control inhibitor (0.29 uM artemisinin) and vehicle (DMSO) wells present on each plate and then corrected by an algorithm using vehicle-only control plates at the beginning and end of the compound plate stack.

| Compound | growth, % of control [%] |
| --- | --- |
| CCOC(=O)c1c(C(C#N)=CN)c2ccc(Cl)c(Cl)c2n1C | 89.6 |
| C=C[C@@H]1CN2CCC1C[C@H]2[C@H](O)c1ccnc2ccccc12 (stereo not given in full) | 21.5 |
| O=C(Oc1ccc([N+](=O)[O-])cc1)N1CCN(Cc2cccc(Oc3ccccc3)c2)CC1 | 96.4 |
| C=CCON=C(C[C@H]1O[C@@H]2O[C@]3(C)CC[C@@H]4[C@H](C)CC[C@@H]([C@H]1C)[C@@]24OO3)[C@H]1O[C@@H]2O[C@]3(C)CC[C@H]4[C@H](C)CC[C@@H]([C@@H]1C)[C@@]24OO3 | 64.2 |
| C[C@H]([C@H](O)CCC(C)(C)O)[C@H]1CC[C@@]2(O)C3=CC(=O)[C@@H]4C[C@@H](O)[C@@H](O)C[C@]4(C)[C@@H]3CC[C@]12C | 59 |
| O=[N+]([O-])c1ncc[nH]1 | 81.7 |
| c1ccc(CCCN2CCN(CCOC(c3ccccc3)c3ccccc3)CC2)cc1 | 19.2 |
| C[C@@H]1CC[C@H]2[C@@H](C)C(=O)O[C@@H]3O[C@@]4(C)CC[C@H]1[C@]32OO4 | 7.52 |
| CC(C)(O)C=CC(=O)[C@](C)(O)[C@H]1[C@H](O)C[C@]2(C)[C@@H]3CC=C4[C@@H](C=C(O)C(=O)C4(C)C)[C@]3(C)C(=O)C[C@@]12C | 7.62 |
| C[C@]12Cc3cn[nH]c3C[C@@H]1CC[C@@H]1[C@H]2CC[C@@]2(C)[C@H]1CC[C@]2(C)O | 47.2 |
| CCCC[N+]1(C)[C@H]2CC(OC(=O)[C@H](CO)c3ccccc3)C[C@H]1[C@H]1O[C@H]12 (stereo not given in full) | 52.3 |
| CC1=NN=C(c2ccc(N)cc2)c2cc3c(cc2C1)OCO3 | 685 |
| CCCCN1CCC(CNC(=O)c2c3n(c4ccccc24)CCCO3)CC1 | 32.4 |
| c1ccc2c(CN3CCNCC3)cccc2c1 | 109 |
| CCC(=O)OC1CCC2C3CCC4=CC(=O)CC[C@@]4(C)C3CC[C@]12C (stereo not given in full) | 94.7 |
| CC[C@H](CO)Nc1nc(NCc2ccccc2)c2ncn(C(C)C)c2n1 | 47.3 |
| C1=C2CCCN[C@H]2[C@@H]2C[C@H]1[C@@H]1CCCCN1C2 | 94.5 |
| COc1ccc(C(=O)c2c(C)n(CCN3CCOCC3)c3cc(I)ccc23)cc1 | 33.7 |
| C[C@@H]1[C@H](O)[C@@H](C)C=CC=CCCC=CC=CC=CC=C[C@H](O[C@H]2O[C@@H](C)[C@H](O)[C@@H](N)[C@@H]2O)CC2O[C@](O)(C[C@@H](O)[C@H](O)CC[C@@H](O)C[C@@H](O)C[C@@H](O)CC(=O)O[C@H]1C)C[C@H](O)[C@H]2C(=O)O | 83.8 |
| O=C(N[C@@H](COc1ccc2[nH]c(=O)[nH]c2c1)c1ccccc1)c1cccn(Cc2ccc(F)c(F)c2)c1=O | 63.1 |

| Compound | growth, % of control [%] |
| --- | --- |
| Cc1c(N)nc([C@H](CC(N)=O)NC[C@@H](N)C(N)=O)nc1C(=O)N[C@H](C(=O)N[C@@H](C)[C@H](O)[C@@H](C)C(=O)N[C@@H](C(=O)NCCc1nc(-c2nc(C(=O)NCCC[S+](C)C)cs2)cs1)[C@@H](C)O)C(O[C@H]1O[C@H](CO)[C@H](O)[C@@H](O)[C@@H]1O[C@H]1O[C@H](CO)[C@@H](O)[C@H](OC(N)=O)[C@H]1O)c1cnc[nH]1 (stereo not given in full) | 68.4 |
| COc1ccc2c(c1)CN(C)CC2c1ccc(Cl)c(Cl)c1 (stereo not given) | 9.4 |
| Cc1c(C(=O)Nc2cccc(C(F)(F)F)c2)cc(-c2ccccc2)n1CCCN1CCOCC1 | 10.9 |
| C[C@](O)(COc1ccc(C#N)cc1)C(=O)Nc1ccc(C#N)c(C(F)(F)F)c1 | 9.27 |
| CC(=O)OCC1=C(C(=O)O)N2C(=O)[C@@H](N)[C@@H]2SC1 | 97.3 |
| O=C1CCC[C@@H]2[C@H]3CCCN4CCC[C@@H](CN12)[C@@H]34 | 96.2 |
| O=C(N[C@H]1CN2CCC1CC2)c1ccc(Cl)cc1 | 71.8 |
| CCN1CCN(C(=O)Cc2ccc(Nc3ncc(F)c(Nc4ccc(C(=O)Nc5ccccc5Cl)cc4)n3)cc2)CC1 | 7.73 |
| C#C[C@]1(O)C=C[C@@H]2[C@@H]3CCC4=CC(=O)CC[C@@H]4[C@H]3CC[C@@]21CC | 41.2 |
| CC(C)[C@H]1C(=O)N[C@H](CO)Cc2c[nH]c3cccc(c23)N1C | 88.8 |
| C=C[C@@H]1CN2CCC1C[C@@H]2[C@@H](O)c1ccnc2ccccc12 (stereo not given in full) | 17.3 |
| CC(C)(C)[C@]1(O)C[C@@H]2OC(=O)C[C@@]23C(=O)O[C@@H]2OC(=O)[C@H](O)C213 (stereo not given in full) | 75.6 |
| CCOP(=O)(OCC)C(C)NC(=O)N(CCCl)N=O (stereo not given) | 116 |
| CO[C@H]1CCC(O[C@H]2C[C@H]([C@]3(C)CC[C@]4(C[C@H](O)[C@@H](C)[C@@H]([C@@H](C)C=C(C)C(=O)[C@H](C)C[C@H](C)C(=O)O)O4)O3)O[C@]3(O[C@@H]([C@H]4O[C@@](O)(CO)[C@H](C)C[C@H]4C)C[C@H]3C)[C@H]2C)O[C@H]1C (stereo not given in full) | 8.74 |
| COc1ccc2c(c1)[C@]13CCCCC1C(C2)N(C)CC3 (stereo not given in full) | 323 |
| CCOC(=O)Nc1ccc(NCc2ccc(F)cc2)cc1N | 15.1 |
| CC[C@@H]1[C@@H](C)O[C@@](O)([C@@H](C)[C@H](O)[C@H](C)[C@H]2OC(=O)C=CC=C[C@@H](C)[C@@H]([C@@H](C)[C@@H](O)[C@H](C)[C@@]3(O)C[C@H](O[C@H]4C[C@H](O)[C@H](O)[C@H](C)O4)[C@H](CC)[C@@H](C)O3)OC(=O)C=CC=C[C@@H]2C)C[C@H]1O[C@H]1C[C@H](O)[C@H](O)[C@H](C)O1 | 47.6 |
| CC(C)[C@]12O[C@@H]1[C@@H]1O[C@]13[C@]1(O[C@H]1C[C@@H]1C4=C(CC[C@@]13C)C(=O)OC4)[C@H]2O | 44.2 |
| C[C@]12CC[C@@H]3[C@@H](CCC4=CC(=O)CC[C@@H]43)[C@@H]1CC[C@@H]2OC(=O)CCc1ccccc1 | 90.8 |
| O=C(NCC1CCOCC1)c1cnc(Nc2ccc(Cl)cc2Cl)nc1C(F)(F)F | 49.9 |
